# Compound activity from PubChem.
# Compounds with a hit are over-represented: about 2.3% of the library has one in this group of screens.
# Shn3 3UTR inh – inhibitors of Schnurri-3 3'UTR reporter in osteoblasts | Clone20 osteoblast Shn3 3'UTR firefly luciferase, 24 h | inhibition, % at 12.5 µM | hit rate 0.52% among 360,000;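 active = mean inhibition of at least 75% with every replicate also reaching 75%; inconclusive = mean inhibition at least 75% but some replicate below; inactive = mean inhibition below 75%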;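 note: 0% = median of neutral control wells and 100% = pilot-screen positive control compound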
# TRPM1 prom inh – MITF TRPM1 promoter inhibition in SK-MEL-5 cells; SK-MEL-5 TRPM1 promoter luciferase, 24 h; inhibition, % at 12.5 µM; hit rate 0.83% among 330,000; AID 488899;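 active = mean inhibition across replicates of 60% or more, whatever share of single replicates reaches that level; inconclusive = some that reach 60%, reason not given; inactive = mean inhibition across replicates below 60%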
# EBV LMP1 NFkB – Epstein-Barr LMP1 NF-kappaB reporter inhibition; AID 504558; inhibition, % at 12.5 µM; hit rate 0.69% among 350,000; LMP1-induced NF-kappaB luciferase reporter cells, luminescence; in the data active = inhibition above about 41%; inconclusive = no clear call, values can overlap the other calls;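 note: 0% = neutral control wells and 100% = reference inhibitor control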
# Jurkat NFkB inh – inhibitors of the PMA/ionomycin-induced NF-kB reporter in Jurkat cells; inhibition, % at 4 µM; hit rate 0.53% among 330,000; AID 435003; PMA/ionomycin-induced NF-kB luciferase reporter, luminescence; in the data active = inhibition above about 50%
# 697 NFkB inh – lowers PMA/ionomycin-induced NF-kB signal in 697 B cells; 697 B-cell NF-kB luciferase reporter, 16 h; inhibition, % at 4 µM; hit rate 0.33% among 330,000; in the data active = inhibition above about 35%
# Gli-Sufu block – blocks Gli-Sufu signaling in a luciferase reporter | Sufu-KO-LIGHT fibroblasts, Gli luciferase reporter luminescence | inhibition, % at 5 µM | hit rate 0.74% among 340,000 | AID 588413;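 active = inhibition above about 55%, limit read from the data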;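 note: 0% = DMSO-treated cells and 100% = wells with medium but no cells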
# An asterisk follows results filed as active; ? = inconclusive; . = no result given.
SMILES,Shn3 3UTR inh,TRPM1 prom inh,EBV LMP1 NFkB,Jurkat NFkB inh,697 NFkB inh,Gli-Sufu block
N#Cc1c(C(F)(F)F)cc(-c2cccs2)nc1SCc1cccnc1,22.0,1.5,2.6,31.1,-71.2,22.1
Cc1cc(=O)oc2cc(OCC(=O)NCc3cccnc3)ccc12,-1.3,2.0,-2.8,-4.3,1.9,8.8
O=C(OCC(=O)N1CCN(c2ccccc2)CC1)c1cccs1,-22.3,-12.0,-11.5,-2.3,-0.5,2.0
CCN(CC)CCNC(=O)c1ccc(NC(=O)c2cccc(S(=O)(=O)N3c4ccccc4CC3C)c2)cc1 (configuration not stated),6.8,93.0*,-5.2,17.1,-13.5,27.9
COc1ccc(/C=N/N(C)C2=NS(=O)(=O)c3ccccc32)cc1,-10.5,-8.9,-10.3,25.2,5.6,7.0
CS(=O)(=O)N(CC(=O)Nc1ccc(F)cc1F)C1CCCCC1,4.0,9.5,81.6*,7.5,7.0,5.0
NC(=O)CSc1nc2cc3c(cc2c(=O)n1CCCC(=O)NCc1ccc2c(c1)OCO2)OCO3,41.5,42.1,44.9*,-13.7,23.5,3.2
N/C(=N\OC(=O)c1ccccc1Cl)c1ccncc1,-105.3,-57.5,-20.2,-92.5,-87.0,-52.1
Cc1cc(Cl)c(S(=O)(=O)N2CCSCC2)cc1OCC(=O)NC1CCCCC1,87.7*,47.9,23.6,36.7,-12.1,25.7
O=[N+]([O-])c1ccc(C=Nc2ccc(Cl)c([N+](=O)[O-])c2)s1,80.1,71.4*,-48.8,1.7,6.9,.
CN1CCN(C2=C(NS(=O)(=O)c3cccs3)C(=O)c3ccccc3C2=O)CC1,4.7,76.6*,-11.3,31.4,11.1,4.4
Nc1ccc(C(=O)NN2C(=O)[C@H](Cl)C2c2ccc(Cl)cc2)cc1 (some centres not stated),98.7*,80.5*,-9.3,.,.,10.1
C/C(=N\NC(=O)C(=O)Nc1ccc(C)cc1)c1ccncc1,10.3,5.1,-3.1,-4.3,-2.5,4.4
COc1ccc(CCN=C(N)NS(=O)(=O)c2ccc(C)c(C)c2)cc1,6.7,-9.3,6.4,3.4,-17.7,-6.3
O=C(CSc1ccc(Cl)cc1)N/N=C/c1ccc([N+](=O)[O-])o1,-14.6,61.8*,-20.9,-13.9,6.8,2.1
Cn1c(N2CCN(C(=O)NCc3ccccc3)CC2)nc2ccccc21,-1.2,4.9,-7.4,6.2,4.4,9.7
Cc1ccsc1C(=O)OCC(=O)NC1CC1,-16.8,-5.0,2.2,-5.3,4.7,-3.4
CC1CCN(CC(CS(=O)(=O)c2ccc([N+](=O)[O-])cc2)N2CCC(C)CC2)CC1 (configuration not stated),-28.8,84.1*,-1.7,18.3,10.9,-15.7
CCN(Cc1ccccc1)S(=O)(=O)c1ccc(C(=O)N(CCCN(C)C)c2nc3ccc(F)cc3s2)cc1,19.6,90.9*,-5.1,-1.1,-23.0,11.8
CCOc1ccc(-c2cccc(NS(=O)(=O)c3cc([N+](=O)[O-])ccc3C)c2)nn1,-9.3,1.4,-6.4,6.2,4.3,-1.7
COc1ccc(-c2cc3c(=O)n(CC(=O)NCCCN4CCC(N5CCCCC5)CC4)nc(C)n3n2)cc1,-19.4,71.8*,-2.0,-36.5,-14.1,-1.3
CC(=C/c1ccccc1)/C=C1/SC(N2CCOCC2)=NC1=O,-26.7,-62.7,-2.8,-56.3,-84.7,24.4
O=S(=O)(c1ccccc1)N1CCN(c2cc(-c3ccccc3)nc3ncnn23)CC1,84.3*,48.5,43.3*,40.9,11.7,56.7*
C=C1C(=O)O[C@H]2C[C@H]1[C@@H](OC(C)=O)C/C(C)=C/CC/C(C)=C\CC[C@]2(C)O,71.1,99.3*,48.1*,.,.,-5.4
Cc1ccc(-c2nc3cccnc3o2)cc1NC(=O)COc1ccc(C(C)(C)C)cc1,94.6*,-2.9,80.8*,-24.8,-49.1,2.3
SMILES,Shn3 3UTR inh,TRPM1 prom inh,EBV LMP1 NFkB,Jurkat NFkB inh,697 NFkB inh,Gli-Sufu block
O=C(CCl)Nc1cc(-c2ccccc2)nn1-c1ccccc1,19.4,67.0*,-10.4,9.3,7.7,2.3
COc1ccc2cc1Oc1ccc(cc1)C[C@H]1c3cc(c(OC)cc3CCN1C)Oc1c(OC)c(OC)cc3c1[C@H](C2)N(C)CC3,38.3,95.4*,-11.5,47.1,15.0,16.3
CCOC(=O)C(C(=O)OCC)C(C(=O)OCC)N1CCOCC1 (configuration not stated),40.7,96.0*,33.9,7.7,-5.7,2.1
CC1CN(c2nc3c(c(=O)n(C)c(=O)n3C)n2Cc2c(Cl)cccc2Cl)CC(C)O1 (configuration not stated),-7.1,-1.5,-1.0,-1.2,-18.5,2.8
C[C@H]1CCC/C=C/[C@@H]2C[C@H](O)C[C@H]2[C@H](O)[C@H](S(=O)c2ccc(O)cc2)CC(=O)O1 (some centres not stated),86.9*,83.0*,-60.3,.,.,28.0
COc1ccc(-c2cc(C(=O)N3CCN(S(=O)(=O)c4ccccc4)CC3)[nH]n2)cc1,-11.7,-6.3,-7.6,8.1,17.1,-3.3
